Jurkat NFkB inh: lowers PMA/ionomycin-induced NF-kB signal in Jurkat cells | AID 435003 | inhibition, % at 4 µM | hit rate 0.53% among 330,000 | PMA/ionomycin-induced NF-kB luciferase reporter, luminescence; in the data active means inhibition above about 50%
Mdm2-MdmX inh: inhibitors of human Mdm2/MdmX interaction | O15151+Q00987 | inhibition, % at 8 µM | SaOS-2 split-luciferase Mdm2/MdmX complementation, luminescence | AID 485346 | hit rate 3% among 330,000;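 active means inhibition of at least 50% at 8 µM in the primary screen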
CSC inhib: blocks cancer stem cells. cancer stem cell-like cells viability, luminescence. inhibition, % at 7.5 µM. hit rate 1.1% among 300,000; in the data active means inhibition above about 75%; tested in HMLE shEcad cells
aSyn 5UTR inh: MLPCN primary screen, SNCA 5' untranslated region | alpha-synuclein 5'UTR reporter, inhibitor activity | inhibition, % (tested at 7.5 µM) | hit rate 0.82% among 300,000 | AID 1813; in the data active means inhibition above about 60%;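 further: H4 neuroglioblastoma cells stably carrying SNCA 5'UTR luciferase fusion; 0% = DMSO wells and 100% = positive control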
697 NFkB inh: inhibitors of the PMA/ionomycin-induced NF-kB reporter in 697 B cells; 697 B-cell NF-kB luciferase reporter, 16 h; inhibition, % at 4 µM; hit rate 0.33% among 330,000; in the data active means inhibition above about 35%
Gli-Sufu block: blocks Gli-Sufu signaling in a luciferase reporter | Sufu-KO-LIGHT fibroblasts, Gli luciferase reporter luminescence | inhibition, % at 5 µM | hit rate 0.74% among 340,000 | AID 588413;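 active means inhibition above about 55%, limit read from the data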;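 further: 0% = DMSO-treated cells and 100% = wells with medium but no cells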
Mdm2 MdmX conf: confirmation of human Mdm2/MdmX interaction inhibitors; shares compounds with Mdm2-MdmX inh; Mdm2-MdmX binding, luminescent assay; inhibition, % at 8 µM; hit rate 55% among 10,000; AID 489028; in the data active means inhibition above about 40%
FLuc counter: counter-screen for Mdm2/MdmX inhibitors: full-length luciferase; AID 504607; SaOS-2 full-length luciferase counterscreen, luminescence; hit rate 77% among 6,200; inhibition, % at 8 µM; shares compounds with Mdm2-MdmX inh;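 active means mean inhibition at 8 µM reaching about 37%, which flags the compound as non-specific, limit read from the data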;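 further: p53-null SaOS-2 cells with luciferase driven by a doxycycline-inducible promoter; compound on cells about two nights before reading with doxycycline added after day one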
Active calls of the source: *. Rows were chosen to be rich in hits. Some 4.5% of all compounds tested hit in one or more screens of this group.

Screening CCOC(=O)c1cccc(NC(=O)c2ccc3c(c2)OCO3)c1 returned Jurkat NFkB inh -37.1, Mdm2-MdmX inh -24.5, CSC inhib 19.5, aSyn 5UTR inh -125.8, 697 NFkB inh -42.3 and Gli-Sufu block -50.5.
For Cc1ccccc1S(=O)c1ccccc1C(=O)O (centres undefined) the results were Jurkat NFkB inh 1.2, Mdm2-MdmX inh -0.8, CSC inhib -12.7, aSyn 5UTR inh 9.6, 697 NFkB inh 10.4 and Gli-Sufu block 4.2.
For COc1cc2c3nnc(-c4ccc(F)cc4)c-3cn(Cc3cccc(F)c3)c2cc1OC the results were Jurkat NFkB inh 4.7, Mdm2-MdmX inh 89.2*, CSC inhib 5.9, aSyn 5UTR inh 7.8, 697 NFkB inh 8.3, Gli-Sufu block 9.3, Mdm2 MdmX conf 100.2* and FLuc counter 50.4*.
Screening O=C(COC(=O)c1nc(Cl)c(Cl)c(Cl)c1Cl)c1ccc[nH]1 returned Jurkat NFkB inh 0.0, Mdm2-MdmX inh 73.0*, CSC inhib 12.4, aSyn 5UTR inh -31.4, 697 NFkB inh -1.6, Gli-Sufu block -5.1 and Mdm2 MdmX conf 32.1.
Screening COc1ccc(NC(=O)CN(C)CC(=O)N2CC(=O)Nc3ccccc32)cc1 returned Jurkat NFkB inh 5.9, Mdm2-MdmX inh 2.8, CSC inhib -3.2, 697 NFkB inh 10.9 and Gli-Sufu block -7.7.
`CCNNC(=O)C(O)(c1cccc(C)c1)c1cccc(C)c1` gave Jurkat NFkB inh 2.5, Mdm2-MdmX inh 26.8, CSC inhib -23.9, aSyn 5UTR inh 9.1, 697 NFkB inh 1.8 and Gli-Sufu block -4.3.
`COc1ccccc1C1CCN(c2cc(O)ccc2[N+](=O)[O-])CC1` gave Jurkat NFkB inh 3.8, Mdm2-MdmX inh -6.3, CSC inhib 18.8, aSyn 5UTR inh -19.7, 697 NFkB inh -11.2 and Gli-Sufu block 7.7.
`CCOc1ccc(NC(=O)CN(C)C(=O)CCNC(=O)c2ccco2)cc1OCC` gave Jurkat NFkB inh 16.0, Mdm2-MdmX inh -13.3, CSC inhib -6.5, 697 NFkB inh 18.7 and Gli-Sufu block 7.5.
CCN(CC)CCNC(=O)c1ccc(NC(=O)c2cccc(S(=O)(=O)N3CCc4ccccc43)c2)cc1 was read as Jurkat NFkB inh -22.4, Mdm2-MdmX inh 75.7*, 697 NFkB inh -20.7, Gli-Sufu block 25.8, Mdm2 MdmX conf 43.5* and FLuc counter 66.9*.
For COc1ccc(NC(=O)c2ccc3c(c2)N(C)CCS3)cc1 the results were Jurkat NFkB inh -111.1, Mdm2-MdmX inh -87.5, CSC inhib 8.0, aSyn 5UTR inh -147.6, 697 NFkB inh -10.0 and Gli-Sufu block -100.4.
Screening Cc1nn(S(=O)(=O)c2ccc(Br)cc2)c(C)c1S(=O)(=O)N1CCOCC1 returned Jurkat NFkB inh 8.0, Mdm2-MdmX inh 9.8, CSC inhib -14.9, aSyn 5UTR inh 7.6, 697 NFkB inh -4.5 and Gli-Sufu block -1.5.
Screening O=[N+]([O-])c1c(Nc2ccc(O)cc2)cc(Cl)c2nonc12 returned Jurkat NFkB inh 27.1, Mdm2-MdmX inh 100.3*, CSC inhib 91.3*, aSyn 5UTR inh 46.7, 697 NFkB inh 12.0, Gli-Sufu block 5.1, Mdm2 MdmX conf 100.2* and FLuc counter 0.9.
Screening NCC(c1ccc(Cl)cc1Cl)c1c[nH]c2ccccc12 (centres undefined) returned Jurkat NFkB inh 18.2, Mdm2-MdmX inh 64.5*, CSC inhib 94.8*, aSyn 5UTR inh 5.7, 697 NFkB inh 0.3, Gli-Sufu block -0.5 and Mdm2 MdmX conf 32.5.
COc1ccc(CCNC(=O)COC(=O)COc2ccc(C#N)cc2)cc1 was read as Jurkat NFkB inh -15.8, Mdm2-MdmX inh -3.4, CSC inhib 5.3, aSyn 5UTR inh 13.7, 697 NFkB inh -0.2 and Gli-Sufu block -11.9.
`COc1cccc(/C=C/C(=O)Nc2ccc(C(=O)Nc3cccc(S(N)(=O)=O)c3)cc2)c1OC` gave Jurkat NFkB inh 7.1, Mdm2-MdmX inh 70.7*, CSC inhib 4.5, aSyn 5UTR inh -26.4, 697 NFkB inh 14.3, Gli-Sufu block 4.2 and Mdm2 MdmX conf 18.9.
`C=CCC[C@H](Cc1ccc(F)cc1)C(=O)OC[C@H](Cc1c[nH]c2ccccc12)NC(=O)[C@H](CC=C)CC(=O)N(CCO)Cc1ccccc1` gave Jurkat NFkB inh 17.4, Mdm2-MdmX inh 89.9*, 697 NFkB inh 1.5, Gli-Sufu block 6.9 and Mdm2 MdmX conf 26.2.
Screening CN(CC(=O)Nc1ccccc1Cl)C(=O)CN1C(=O)NC(c2ccccc2)(c2ccccc2)C1=O returned Jurkat NFkB inh -8.4, Mdm2-MdmX inh -12.0, CSC inhib -9.1, 697 NFkB inh 3.3 and Gli-Sufu block 6.4.
Cc1ccc(S(=O)(=O)N2CCOCC2)cc1C(=O)N1CCN(c2ccc(C(F)(F)F)cn2)CC1 was read as Jurkat NFkB inh 18.2, Mdm2-MdmX inh 7.4, CSC inhib -15.3, 697 NFkB inh 1.5 and Gli-Sufu block 10.2.
Screening O=C(ONC1=NCCCCC1)c1ccc(Cl)cc1 returned Jurkat NFkB inh 2.6, Mdm2-MdmX inh 69.8*, CSC inhib 6.6, aSyn 5UTR inh 6.0, 697 NFkB inh -12.4, Gli-Sufu block 8.2 and Mdm2 MdmX conf 18.8.
Screening Oc1ccc(CN2CCCc3ccccc32)c2cccnc12 returned Jurkat NFkB inh -8.6, Mdm2-MdmX inh 79.3*, CSC inhib 1.0, aSyn 5UTR inh 57.0, 697 NFkB inh -113.9, Gli-Sufu block 10.3, Mdm2 MdmX conf 75.7* and FLuc counter 42.9*.
N#Cc1c(Nc2ccccc2)sc(C(=O)c2ccccc2)c1N was read as Jurkat NFkB inh -20.9, Mdm2-MdmX inh 3.5, CSC inhib 12.9, aSyn 5UTR inh 36.9, 697 NFkB inh -23.5 and Gli-Sufu block -2.0.
For Cc1cc(NC(=O)COC(=O)c2ccccc2S(=O)(=O)N(C)c2ccccc2)no1 the results were Jurkat NFkB inh -82.7, Mdm2-MdmX inh 96.3*, CSC inhib 27.1, aSyn 5UTR inh 37.5, 697 NFkB inh -87.9, Gli-Sufu block 0.2, Mdm2 MdmX conf 72.2* and FLuc counter 43.4*.
`O=C1c2ccccc2C(=O)C2OC12` (centres undefined) gave Jurkat NFkB inh 6.3, Mdm2-MdmX inh 72.1*, CSC inhib 49.5, aSyn 5UTR inh -21.2, 697 NFkB inh 6.2, Mdm2 MdmX conf 31.1 and FLuc counter 43.7*.

Screens deposited in PubChem by several laboratories.
